Out of some 220,000 compounds screened, about 1,500 (0.68%) were called active. The sample as a whole holds a higher share of actives than the screen did. A number with no mark means an inactive call.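 The calls were made as follows: active = Hck-Nef kinase inhibition above about 50% (limit read from the data); inactive = inhibition below that limit.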

This assay deals with Tyrosine-protein kinase HCK (Homo sapiens) (UniProt P08631). As to the kind of experiment: Hck:Nef complex kinase activity blockers – biochemical, Z-Lyte FRET, 384-well, Hck-YEEI, primary screen (AID 463187).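 Also: 0% = DMSO with Hck plus Nef and 100% = Hck alone without Nef.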 To be noted: Recombinant Hck-YEEI plus Nef, Z-Lyte FRET kinase assay; at 20 µM; active compounds read high.
Tyrosine-protein kinase HCK (Homo sapiens), sequence (P08631 whole entry, looked up): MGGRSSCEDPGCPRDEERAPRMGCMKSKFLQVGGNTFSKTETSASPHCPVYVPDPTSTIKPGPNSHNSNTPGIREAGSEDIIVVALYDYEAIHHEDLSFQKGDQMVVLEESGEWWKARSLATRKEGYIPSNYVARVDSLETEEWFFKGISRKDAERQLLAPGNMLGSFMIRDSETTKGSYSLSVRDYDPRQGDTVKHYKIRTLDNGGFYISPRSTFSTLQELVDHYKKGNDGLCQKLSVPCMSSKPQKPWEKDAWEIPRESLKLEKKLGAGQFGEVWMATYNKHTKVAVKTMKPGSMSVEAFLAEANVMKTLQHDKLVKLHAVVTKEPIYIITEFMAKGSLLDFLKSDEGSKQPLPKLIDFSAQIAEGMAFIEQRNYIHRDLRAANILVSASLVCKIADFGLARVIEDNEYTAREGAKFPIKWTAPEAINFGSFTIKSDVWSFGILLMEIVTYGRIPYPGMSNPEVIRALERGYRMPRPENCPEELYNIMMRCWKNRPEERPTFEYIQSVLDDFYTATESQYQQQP
As to `O=C(/C=C/c1ccc(F)cc1)Nc1cccc(S(=O)(=O)Nc2cccc(C(F)(F)F)c2)c1`, the inhibition (in general, the relative decrease from the control value, in per cent) is 2.87%.
With `CCOC(=O)c1cc2c(=O)n3ccccc3nc2n(CC(C)C)c1=NC(=O)c1c(-c2c(F)cccc2Cl)noc1C` the figure was 8.32%.
As for `Cc1ccc(CSCC(N)C(=O)O)cc1` (stereo not given), the figure is 1.34%; as for `COc1cc(OC)cc(C(=O)NCC(=O)OCc2csc(-c3ccccc3)n2)c1`, 3.87%; as for `Cc1cc(/C=N/Nc2ccc([N+](=O)[O-])cn2)c(C)n1-c1cccc(C(=O)O)c1`, 58.6% (active).
Consider `Cc1ccc(-c2nc(SCC(=O)Nc3ccccc3OC(F)F)c3c(C)c(C(=O)O)sc3n2)cc1`, for which the inhibition was 98.6% (active).
As for `Clc1ccccc1CSc1nnc(-c2ccco2)c(-c2ccco2)n1`, the inhibition is 21.2%.
Take `Cc1ccc(CCC(=O)Nc2ncc(Cc3cc(Cl)ccc3Cl)s2)o1`: the inhibition is 6.19%.
As for `Brc1ccc(C2=CC(c3ccco3)n3ncnc3N2)cc1` (stereo not given), the figure is -4.23%.
As for `COC/C=C/C1=CC2=CC(=O)C(C)(OC(=O)CCC(=O)OC)C(=O)C2=CO1` (stereo not given), the inhibition is 51.9% (active).
As for `CCc1ccc(NC(=O)N[C@H](C(=O)O)C(C)CC)cc1` (stereo not given in full), the figure is -2.07%.
With `COc1cccc2c1OCC(C(=O)NCc1ccc(Cl)cc1Cl)=C2` the figure was 2.65%; with `Cc1ccc(CN(C(=O)c2sc3ccccc3c2Cl)C2CCS(=O)(=O)C2)cc1` (stereo not given), 3.1%.
For `CC(C)OC(=O)Cn1nc(C(F)(F)F)c2c1CCCC2`, the inhibition was 22.4%.
For `O=C(NNC(=O)c1ccc(Cl)cc1Cl)c1cccs1`, the inhibition is 22.7%.
As to `Cc1ccc2nc(-c3ccccc3)cc(C(=O)O)c2c1`, the inhibition is 3.19%.
As for `COc1ccc(-c2cc(C(=O)NCCCn3ccnc3)no2)cc1`, the figure is -9.96%; as for `COC(=O)CCCC1=CC2=CC(=O)C(C)(OC(=O)c3cccs3)C(=O)C2=CN1CC1CC1` (stereo not given), 10.7%; as for `CC1CCCN(CCOCCOc2ccccc2-c2ccccc2)C1` (stereo not given), 0.832%.
As for `CCOC(=O)/C(C#N)=C/c1cn(CCC(=O)O)nc1-c1ccc(Br)cc1`, the figure is 20.2%.

(Values after PubChem BioAssay AID463187 (University of Pittsburgh Molecular Library Screening Center, 2010).)
